Assay outcomes as filed in PubChem BioAssay.
ADAM17 inh: ADAM17 inhibitors, primary screen, biochemical, QFRET; Disintegrin and metalloproteinase domain-containing protein 17 (Homo sapiens), P78536; recombinant ADAM17, EDANS/DABCYL FRET peptide cleavage; inhibition, % at 6.95 µM; actives 0.83% (n = 370,000); AID 720648, 2013;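 active = inhibition above the mean of compounds lying between control limits plus 3 SD, set per campaign, cut at about 8.5% in these data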;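 also: 0% = DMSO-only wells as the low control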
KLK7 zymogen act: proKLK7 zymogen activators, primary screen, biochemical, fluorescence intensity; Kallikrein-7 (Homo sapiens), P49862; purified proKLK7, EDANS-DABCYL substrate fluorescence; 100% is mature enzyme control, 0% vehicle; activation, % at 7 µM; actives 0.9% (n = 370,000); AID 652039, 2013;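 active = activation above the mean of all tested compounds plus 3 SD, computed per campaign excluding outliers beyond control limits, cut at about 13% in these data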
Ecoli rRNA inh: reduced GFP signal of wild-type E. coli, primary screen, bacterial rRNA inhibitor project, GFP/RFP fluorescence, OD600, single point. GFP signal change (wild-type ribosome), % (test concentration not listed). E. coli WT GFP vs humanized-ribosome RFP mutants, 24 h; active compounds read low; DMSO median 0, no signal -100. actives 1.6% (n = 350,000);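 active = significant combined selectivity score with lowered wild-type GFP, culture density cut under 30%, mutant RFP and density less affected; inactive = any of these conditions unmet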
FGF22 binding: binders of human FGF22 protein, primary screen, FGF22 synaptogenesis inhibitor project, biophysical, thermal shift, single point. recombinant FGF22 thermal shift, SYPRO orange fluorescence; percent of sucrose octasulfate shift, DMSO zero. activity (Tm shift, normalised), % at 9.99 µM. actives 1.5% (n = 340,000). Fibroblast growth factor 22 (Homo sapiens), Q9HCT0;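 active = mean Tm shift, scaled 0 neutral to 100 positive control, at about 1.3% or above, every replicate too, limit read from the data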
ADAM10 inh: human ADAM10 inhibitors, primary screen, biochemical, QFRET, HTS; Disintegrin and metalloproteinase domain-containing protein 10 (Homo sapiens), O14672; recombinant ADAM10, EDANS/DABCYL FRET peptide cleavage, 3 h; inhibition, % at 7 µM; actives 0.62% (n = 370,000); AID 720582, 2013;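 active = inhibition above a per-campaign cutoff equal to the mean of compounds falling between control-based bounds plus 3 SD, cut at about 20% in these data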;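 also: 0% = DMSO wells while the 100% control is not disclosed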
Target sequence (O14672 214-748 limits assumed): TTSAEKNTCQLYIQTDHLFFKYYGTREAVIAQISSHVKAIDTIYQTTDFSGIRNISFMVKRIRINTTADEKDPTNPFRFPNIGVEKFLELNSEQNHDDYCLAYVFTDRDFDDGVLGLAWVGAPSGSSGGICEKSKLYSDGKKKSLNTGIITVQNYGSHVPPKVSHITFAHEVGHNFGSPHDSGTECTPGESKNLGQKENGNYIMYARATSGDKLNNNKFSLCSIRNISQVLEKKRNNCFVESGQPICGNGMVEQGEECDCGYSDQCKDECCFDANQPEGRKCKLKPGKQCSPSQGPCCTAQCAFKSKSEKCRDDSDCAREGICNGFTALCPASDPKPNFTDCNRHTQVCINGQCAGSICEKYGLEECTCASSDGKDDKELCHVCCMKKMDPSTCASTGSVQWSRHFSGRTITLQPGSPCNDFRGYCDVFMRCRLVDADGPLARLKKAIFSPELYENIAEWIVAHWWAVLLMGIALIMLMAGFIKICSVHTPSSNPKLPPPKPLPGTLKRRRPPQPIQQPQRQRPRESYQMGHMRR
proKLK7 act conf: proKLK7 zymogen activators, confirmation, biochemical, fluorescence intensity, triplicate; activation, % at 7 µM; purified proKLK7, EDANS-DABCYL substrate fluorescence; scaled: vehicle 0, mature enzyme 100; actives 68% (n = 3,200); shares compounds with KLK7 zymogen act;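 active = activation, as change over the incubation, above the mean of all tested compounds plus 3 SD, cut at about 13% in these data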
EDANS-DABCYL int: EDANS-DABCYL substrate optical interference, artefact control for kallikrein-7 zymogen activator project, biochemical, fluorescence intensity, high throughput | no enzyme, 4 h; solvent 0%, active enzyme control 100% | shares compounds with KLK7 zymogen act | actives 80% (n = 3,200) | activation, % at 7 µM;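 active = activation above the all-compound mean plus 3 SD, ignoring values outside control-based bounds, cut at about 4.8% in these data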;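 also: value is the 4 h activation minus the activation read at time zero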
EDANS interf: EDANS fluorescence interference in dose response, no enzyme | AID 720493 | shares compounds with KLK7 zymogen act | EDANS-DABCYL peptide fluorescence interference | actives 20% (n = 250) | EC50, µM;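 active = compounds that raise the fluorescence signal in this interference counterscreen, with EC50 at or below 10 µM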;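 also: intact quenched peptide substrate alone read at 355 nm excitation and 520 nm emission; signal is fluorescence gain from T0 to T4 after four hours at room temperature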
Active calls of the source: *; i = inactive; x = no result shown. An excerpt weighted towards active compounds, which were near 3.8% of everything screened.

SMILES	ADAM17 inh	KLK7 zymogen act	Ecoli rRNA inh	FGF22 binding	ADAM10 inh	proKLK7 act conf	EDANS-DABCYL int	others
Cc1nn2c(-c3ccccc3)ccnc2c1-c1ccccc1	-3	0	x	x	4	x	x
O=C(Nc1ccccc1)N1CCCCN2[C@H](CO)[C@@H](c3ccc(C#Cc4ccccn4)cc3)[C@@H]2C1	x	x	1	x	x	x	x
COc1cc2sc(-c3ccc(S(C)(=O)=O)cc3)c(C(=O)NCCCCO)c2cc1OC	-320	31*	2	0	i	22*	32*
COc1ccc(C2=CC(c3ccc(OC)c(OC)c3)n3nnnc3N2)c(OC)c1 (stereo unspecified)	-8	16*	x	x	-67	11	-15
COc1ccc(OC)c(/C=N/NC(=O)C(=O)N2CCCCCC2)c1	-17	51*	20	0	-61	48*	45*
O=C(N[C@H]1C=C[C@@H](CC(=O)N2CCc3ccccc3C2)O[C@H]1CO)C1CCOCC1	x	x	7	x	x	x	x
COc1cc2cc(Oc3ccc4ccc(=O)oc4c3)c(=O)oc2cc1OC1OC(COC(=O)CC(C)(O)CC(=O)O)C(O)C(O)C1O (stereo unspecified)	-156	21*	2	0	i	34*	31*
N#CC1=C(N)Oc2cc(O)c(Cl)cc2C1c1ccccc1F (stereo unspecified)	-86	16*	1	0	-218	-3	1
O=C(COC(=O)CSc1ccc([N+](=O)[O-])cc1)NCC1CCCO1 (stereo unspecified)	-4	-1	4	0	-13	x	x
Cc1ccc2nc(N3CCN(CCO)CC3)nc(-c3ccccc3)c2c1	-92	21*	0	0	-255	6	4.1*
CN(C)C(CNC(=O)c1cc(-c2ccco2)nc2ccccc12)c1ccccc1 (stereo unspecified)	-326	31*	10	0	i	1	1
CN[C@H]1C[C@H]2c3[nH]c4ccccc4c3CCN2C(=O)[C@H]1[C@H](C)O	-392	28*	3	0	i	14*	13*
Cc1noc(C)c1NC(=O)NCC[C@H]1CC[C@H](NC(=O)Nc2cccc(Cl)c2)[C@@H](CO)O1	x	x	-2	0	x	x	x
O=C(NC1CC1)c1cccc(-c2cncc3nccn23)c1	-381	16*	2	0	i	7	11*
COc1cccc(NC(=O)CSc2nc3c([nH]c4ccccc43)c(=O)n2C)c1	1	0	3	0	1	x	x
C[C@H]1CN([C@@H](C)CO)S(=O)(=O)c2ccc(/C=C/c3ccccc3)cc2O[C@H]1CN(C)C(=O)c1ccc2c(c1)OCO2	x	x	-6	x	x	x	x
CCCCOc1nc(N2CCOCC2)nc(C)c1[N+](=O)[O-]	0	-1	-6	0	6	x	x
CCCNC(=O)N1CC2(CCN(C(=O)Nc3cccc(F)c3)CC2)c2c(n(C)c3cc(OC)ccc23)[C@@H]1CO	x	x	-7	0	x	x	x
Cc1cc(C)c2nc(NNC(=O)c3cc(-c4cccs4)nc4ccccc34)sc2c1	-67	13*	-2	0	-297	10	12*
CC(C)CC#Cc1ccc2c(c1)O[C@@H](CN(C)C(=O)Nc1ccccc1)[C@H](C)CN([C@H](C)CO)S2(=O)=O	x	x	-5	-1	x	x	x
CCNC(=S)N1CCc2cc(OC)c(OC)cc2C1COc1ccc(OC)cc1 (stereo unspecified)	3	0	-8	0	4	x	x
CCC(=O)Nc1ccc2c(c1)C(=O)N(C)C[C@@H](OC)[C@H](C)CN(C(=O)COC)[C@H](C)CO2	x	x	2	0	x	x	x
O=C(CC(SCCO)c1ccc2c(c1)OCO2)c1ccco1 (stereo unspecified)	-1	17*	x	x	0	48*	46*
CC(C)NC(=O)Nc1ccc2c(c1)C(=O)N([C@H](C)CO)C[C@@H](C)[C@H](CN(C)C(=O)c1ccncc1)OCCCC[C@@H](C)O2	x	x	1	0	x	x	x
CCOc1ccc(Nc2cc(C)nc(N3CCOCC3)n2)cc1	-5	0	x	x	-5	x	x
SMILES	ADAM17 inh	KLK7 zymogen act	Ecoli rRNA inh	FGF22 binding	ADAM10 inh	proKLK7 act conf	EDANS-DABCYL int	others
COCC#Cc1ccc2c(c1)O[C@H](CN(C)S(=O)(=O)c1cccc(OC)c1)[C@H](C)CN([C@@H](C)CO)S2(=O)=O	x	x	-2	0	x	x	x
COc1ccc(NC(=O)CN2C(=O)c3cccc4cccc2c34)c(OC)c1	-27	304*	x	x	-92	59*	67*
Cc1ccc(S(=O)(=O)N2C[C@@H](C)[C@]3(C2)[C@H](O)[C@H](OC(=O)NCc2ccco2)C[C@H]2C(=O)N(c4ccccc4)C(=O)[C@H]23)cc1	3	0	7	0	-17	x	x
CC1(C)CC(=O)c2cc(OCC(=O)NCCCN3CCN(c4ccccc4F)CC3)ccc2O1	-163	18*	x	x	-470	17*	21*
O=C(N/C(=C/c1cccs1)C(=O)N1CCCC1)c1ccccc1	-2	0	2	0	-7	x	x
COCC(=O)N(C)[C@H]1C[C@H]2c3[nH]c4c(-c5ccccc5)cccc4c3CCN2C(=O)[C@H]1[C@H](C)O	-48	-2	-27	0	-196	x	x
O=C(NC1CCC(O)CC1)c1cc(-c2ccco2)nc2ccccc12 (stereo unspecified)	i	28*	10	0	i	13*	11*	EDANS interf=>70
CCn1c2ccccc2c2cc(NC(=O)CN3CCCC3)ccc21	-4	82*	-9	0	-8	-1	-1
COc1ccc(C2c3[nH]c4ccccc4c3CCN2CCCn2cccn2)c(C)c1C (stereo unspecified)	-81	27*	-41	0	-227	19*	20*
Cc1cc2oc3cc(NCCC4CCCN4C)ccc3c(=O)c2cc1C (stereo unspecified)	i	62*	-1	0	i	68*	64*
